Screening data deposited in PubChem by several laboratories.
Rows were chosen to be rich in hits. Some 2.5% of all compounds tested hit in one or more screens of this group.
aSyn UTR inh – MLPCN primary screen, SNCA 5' untranslated region. alpha-synuclein 5'UTR reporter, inhibitor activity. hit rate 0.82% among 300,000. inhibition, % (tested at 7.5 µM); in the data active means inhibition above about 60%;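 further: H4 neuroglioblastoma cells stably carrying SNCA 5'UTR luciferase fusion; 0% = DMSO wells and 100% = positive control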
ANO1 activ – TMEM16A chloride channel activators or potentiators, primary screen, cell-based, HTS. hit rate 0.3% among 340,000. HEK293 TMEM16A/YFP-H148Q/I152L, iodide quench fluorescence; stronger effect = lower value. Anoctamin-1 (Mus musculus), Q8BHY3. B-score at 10 µM;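 active means fluorescence-ratio B-score plate-corrected deviation score at least 3 library SD below zero, with starting fluorescence score within 5 deviations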;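 further: channel opened by trigger with iodide after compound preincubation; score built on the fluorescence ratio of max minus min over baseline; more negative score means more quench and so TMEM16A activation or potentiation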
697 NFkB inh – inhibitors of PMA/ionomycin-induced NF-kB reporter, 697 cells, primary screen, B-cell NF-kB inhibitor project, cell-based, luminescence, uHTS. hit rate 0.33% among 330,000. inhibition, % at 4 µM. 697 B-cell NF-kB luciferase reporter, 16 h; in the data active means inhibition above about 35%
Jurkat NFkB inh – inhibitors of induced NF-kB luciferase reporter, primary screen, TCR NF-kB activation inhibitor project, cell-based, luminescence, uHTS; Jurkat, PMA/ionomycin-induced NF-kB luciferase reporter; inhibition, % at 4 µM; hit rate 0.53% among 330,000; AID 435003, 2010; in the data active means inhibition above about 50%
KLF5 inh – KLF5 expression inhibitors, primary screen, DLD-1 cells, luminescence; DLD-1 KLF5 promoter-luciferase reporter; AID 1700, 2009; hit rate 0.23% among 290,000; inhibition, % at 5 µM;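 active means inhibition above a per-plate limit of that plate's mean compound inhibition plus 3 SD, cut at about 60% in these data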;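 further: 0% = DMSO wells and 100% = LY294002 at 200 µM; higher means less KLF5 promoter-driven luciferase light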
ANO1 block – TMEM16A chloride channel inhibitors, primary screen, cell-based, HTS | Anoctamin-1 (Mus musculus), Q8BHY3 | HEK293 TMEM16A/YFP iodide influx fluorescence, ionomycin | normalized B-score (activity score, 25-100; higher = stronger inhibition) at 10 µM | hit rate 1.2% among 310,000;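 active means ratio plate-corrected score three or more library SD toward inhibition, starting fluorescence score within five deviations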;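 further: score derived from kinetic fluorescence span divided by baseline fluorescence per well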
Jurkat NFkB conf – PMA/ionomycin-induced NF-kB reporter inhibitors, Jurkat retest, confirmation, T-cell NF-kB inhibitor project, cell-based, luminescence, single concentration. shares compounds with Jurkat NFkB inh. Jurkat NF-kB luciferase, 16 h. inhibition, % at 4 µM. hit rate 27% among 2,700;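 active means inhibition reaching about 45% at 4 µM in either replicate, limit read from the data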;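 further: plate controls were PMA/ionomycin stimulated DMSO wells for no effect and unstimulated DMSO wells for full effect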
Numbers without * were called inactive; i = inactive; x = no result given.

SMILES | aSyn UTR inh | ANO1 activ | 697 NFkB inh | Jurkat NFkB inh | KLF5 inh | ANO1 block | Jurkat NFkB conf
COC(=O)c1ccc(NC(=S)Nc2ccccn2)cc1 | -171 | i | -133 | -164 | -42 | i | -69
Cc1ccc(S(=O)(=O)N2CCCCC2CCNC(=O)C(=O)NCc2cccnc2)cc1 (configuration not stated) | -48 | i | 6 | 62* | x | i | 17
CCOC(=O)C1=C(N)Oc2cc(O)ccc2C1c1cccc(Cl)c1 (configuration not stated) | -39 | i | -42 | 9 | 27 | i | x
CCCCCCOc1ccc(C(=O)NCCCn2ccnc2)cc1 | -38 | i | -5 | -16 | -42 | i | x
CC(=O)N1CCN(c2ccc(NCc3ccc(C)cc3)cc2)CC1 | -3 | x | -20 | -11 | -9 | i | x
C#CCOCCOCCOCCNc1nc(N2CCN(C(=O)CCCCCCCCCCNC(=O)Cn3cc(CCCCCN)nn3)CC2)nc(N2CCN(C(=O)CCCCCCCCCCNC(=O)[C@@H](CCC(=O)O)n3cc(CCCCCN)nn3)CC2)n1 | x | i | 2 | 5 | x | i | x
O=C(NCc1cccnc1)c1ccc(COc2ccccc2Cl)o1 | 16 | i | -7 | 56* | -47 | i | 8
COc1cc(C2CC(=O)c3cnc(N4CCN(Cc5ccccc5)CC4)nc3C2)cc(OC)c1OC (configuration not stated) | -10 | i | -73 | 59* | -9 | i | 16
Cc1ccc(NC(=O)CSc2nc3ccccc3c3nc4ccccc4n23)cc1 | 110* | i | 3 | 73* | -9 | i | 39
COc1ccc(NC(=O)C(=O)NCCC2CCCCN2S(=O)(=O)c2ccc(F)cc2)cc1 (configuration not stated) | -44 | i | -39 | 60* | x | i | 23
O=CC1=C(c2ccccc2)Oc2ccccc2O1 | -62 | i | -33 | 10 | 12 | i | x
Cc1onc(-c2ccccc2)c1C(=O)OCC(=O)N(C)c1ccccc1 | x | i | 6 | 5 | x | x | x
Cc1oc(-c2ccc(Cl)cc2)nc1CS(=O)CC(=O)NCCCN1CCN(Cc2ccccc2)CC1 (configuration not stated) | 23 | i | -9 | 65* | -14 | i | 41
COc1ccc2nc(C)cc(N/N=C/c3ccc(F)cc3)c2c1 | 93* | i | 32 | 98* | -17 | i | 89*
CCOC(=O)c1ccc(/C=C2\c3ccccc3C(=O)N2c2ccccc2)cc1F | x | i | -1 | 5 | x | x | x
CCOc1ccc(-n2nc3cc(C)c(N)cc3n2)cc1 | 26 | i | -157 | -166 | -3 | i | -10
COc1ccc(CC(=O)Nc2cccc(-c3nnc(-c4cccc(C)c4)o3)c2)cc1OC | -187 | i | -83 | 51* | -12 | 100* | 61*
CCN(CC)C(=O)Oc1ccc(Br)c2ccccc12 | 24 | i | 1 | 2 | -42 | i | x
Cc1cc(C)cc(NC(=O)c2ccc(CN3CCc4ccccc4C3)cc2)c1 | -10 | i | 0 | 17 | -44 | i | x
Cn1c(SC2=CS(=O)(=O)c3ccccc32)nc2ccccc21 | -29 | i | -88 | 74* | -14 | i | 39
CCOc1ccc(N2C(=O)/C(=C/c3ccccc3)N=C2SC)cc1 | -89 | i | -71 | -70 | -22 | i | x
Nc1ncc(-c2nnnn2-c2ccc(Cl)cc2)c(-c2ccc(Cl)cc2)n1 | 10 | i | -28 | 56* | 28 | i | 21
Cc1ccc(-n2nnnc2-c2cnc3ccc(Cl)cc3c2-c2ccccc2)cc1 | 11 | i | -7 | 59* | -21 | i | 22
COc1ccc2c(Cn3cnc4cc([N+](=O)[O-])ccc4c3=O)cc(=O)oc2c1 | 72* | i | 15 | 70* | 1 | i | 11
Cc1cc(C(=O)NC2CC(C)(C)Cc3c2cnn3-c2ccccc2)n(C)n1 (configuration not stated) | -4 | i | 10 | 11 | -19 | i | x
SMILES | aSyn UTR inh | ANO1 activ | 697 NFkB inh | Jurkat NFkB inh | KLF5 inh | ANO1 block | Jurkat NFkB conf
COc1ccc(-c2cccc(NC(=O)c3ccc4c(c3)OCO4)c2)nn1 | -10 | i | -7 | -4 | x | i | x
CCOc1ccc(-c2ccc(SCC)nn2)cc1 | x | i | -237 | -224 | -131 | i | -88
O=C(CSc1nnc(Cn2nnc3ccccc32)o1)Nc1cccc(Cl)c1 | 10 | i | 3 | 0 | -1 | i | x
O=C(COC(=O)c1cc(=O)[nH]c2ccccc12)NC(=O)c1ccccc1 | -5 | i | 2 | 3 | x | i | x
Cc1ccccc1/C=N/Nc1nc2ccccc2[nH]1 | -115 | i | -24 | -50 | -15 | i | x
CCCCOc1ccccc1C1CC(=O)NC2=C1C(=O)CCC2 (configuration not stated) | 94* | i | -23 | 62* | 57 | i | 50*
Cc1nn(-c2ccccc2)nc1CNC(=O)CC(C)(C)C | x | i | 9 | 7 | 12 | i | x
CN(CC(=O)Nc1ccc(Cl)c(C(F)(F)F)c1)C(=O)c1cccc2cccnc12 | x | i | 8 | -5 | x | x | x
Fc1ccc(CNC(=S)NCc2cccc(Cl)c2)cc1 | 5 | i | 6 | 9 | -34 | i | x
O=C(NCc1ccco1)c1cc2nc(C3CC3)cc(C(F)(F)F)n2n1 | 9 | i | 4 | -3 | 2 | i | x
CCN1CCN(C(=O)N(c2ccccc2)c2ccccc2)CC1 | 6 | i | -15 | -28 | -1 | i | x
CCOC(=O)c1c(-c2ccccc2)oc2ccc(OCC(O)CNCCN(C)C)cc12 (configuration not stated) | 9 | i | 7 | 56* | -22 | i | 13
C/C(=N\Nc1ccc(Cl)c(C(=O)O)c1)c1ccccn1 | -1 | i | -15 | 2 | -189 | i | x
O=C(C[C@@H]1C/C=C\CC[C@@H](Cc2ccc(F)cc2)C(=O)OC[C@@H](Cc2ccccc2)NC1=O)NCCO | x | i | 14 | 7 | x | x | x
O=C1CC(c2ccccc2Br)c2cc3c(cc2N1)CCC3 (configuration not stated) | 12 | x | -47 | 55* | -29 | i | 12
CCOc1ccc(-n2ccnc(SCC(=O)Nc3cccc(OC)c3)c2=O)cc1 | 4 | i | -9 | 7 | x | i | x
CC1(C)c2[nH]c3ccccc3c2C[C@H]2C(=O)N(CCCCCO)CC(=O)N21 | 11 | i | 3 | -22 | -1 | i | x
NS(=O)(=O)c1ccc(CCNCc2ccccc2OCc2ccc(F)cc2)cc1 | -6 | i | -14 | 14 | -21 | i | x
S=C(Nc1ccccc1)N1CCN(c2ccccc2)CC1 | x | i | x | x | x | x | x
